According to PubChem BioAssay AID1159580 (chemical genetic matrix, 2015):
The campaign covered roughly 5,500 compounds. About 2,000 (36%) were called active. Another 18% or so got no clear call; they are omitted. Rule as the data show it: active = normalized growth mostly below about 0.91 (no sharp cut-off); inconclusive = no clear call, values can overlap the other calls; inactive = mostly above about 0.92. The list shows a part of the results.

Test: chemical genetic growth profiling, strain panel (AID 1159580);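 also: tested at 20 µM; growth read once vehicle control cultures reached saturation at 30 °C; 1 = growth at the plate median or of vehicle wells; lower values mean less growth of the strain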
Conditions: growth OD
[1] = S. cerevisiae deletion strains, locus YAL013W, strain DEP1, active compounds read low
[2] = S. cerevisiae deletion strains, locus YBR229C, strain ROT2, active compounds read low
[3] = S. cerevisiae deletion strains, locus YDL101C, strain DUN1, active compounds read low
[4] = S. cerevisiae deletion strains, locus YDR150W, strain NUM1, active compounds read low
[5] = S. cerevisiae deletion strains, locus YEL061C, strain CIN8, active compounds read low
[6] = S. cerevisiae deletion strains, locus YGR078C, strain PAC10, active compounds read low
[7] = S. cerevisiae deletion strains, locus YHR030C, strain SLT2, active compounds read low
[8] = S. cerevisiae deletion strains, locus YHR087W, strain rtc3, active compounds read low
[9] = S. cerevisiae deletion strains, locus YJR043C, strain POL32, active compounds read low
[10] = S. cerevisiae deletion strains, locus YJR075W, strain HOC1, active compounds read low
[11] = S. cerevisiae deletion strains, locus YLR039C, strain RIC1, active compounds read low
[12] = S. cerevisiae deletion strains, locus YLR058C, strain SHM2 (second series), active compounds read low
[13] = S. cerevisiae deletion strains, locus YLR085C, strain ARP6, active compounds read low
[14] = S. cerevisiae deletion strains, locus YLR262C, strain YPT6, active compounds read low
[15] = S. cerevisiae deletion strains, locus YML094W, strain GIM5, active compounds read low
[16] = S. cerevisiae deletion strains, locus YMR219W, strain ESC1, active compounds read low
[17] = S. cerevisiae deletion strains, locus YMR263W, strain SAP30, active compounds read low
[18] = S. cerevisiae deletion strains, locus YNL153C, strain GIM3, active compounds read low
[19] = S. cerevisiae deletion strains, locus YNL298W, strain CLA4 (second series), active compounds read low
[20] = S. cerevisiae deletion strains, locus YNL322C, strain KRE1, active compounds read low
[21] = S. cerevisiae deletion strains, locus YNR030W, strain Alg12, active compounds read low
[22] = S. cerevisiae deletion strains, locus YPL055C, strain LGE1, active compounds read low
[23] = S. cerevisiae deletion strains, locus YPL241C, strain CIN2, active compounds read low
[24] = S. cerevisiae deletion strains, locus YPR135W, strain CTF4, active compounds read low

Measured: normalized growth

N#Cc1ccc(Oc2ccc(Cl)cc2)nc1
inactive: [1] 1.04 | [2] 0.975 | [3] 0.944 | S. cerevisiae deletion strains, locus YDL134C, strain PPH21, active compounds read low 0.985 | [4] 1.01 | [5] 0.977 | [6] 1 | S. cerevisiae deletion strains, locus YGR229C, strain SMI1, active compounds read low 0.987 | [7] 0.86 | [8] 0.992 | [9] 0.984 | [10] 0.968 | [11] 1.09 | [12] 0.966 | [13] 1.05 | [14] 1.05 | [15] 1.03 | [16] 0.971 | [17] 1.02 | [18] 0.986 | [19] 0.977 | [20] 0.98 | [21] 1.02 | S. cerevisiae deletion strains, locus YOL006C, strain TOP1, active compounds read low 0.903 | [22] 1.14 | [23] 0.886 | [24] 1.2

NC(=S)c1ccc(Oc2ccc(Cl)cc2)nc1
active: [1] 0.064 | [2] 0.0587 | [3] 0.0679 | [4] 0.0611 | [5] 0.0551 | [6] 0.0731 | [7] 0.0713 | [8] 0.0597 | S. cerevisiae deletion strains, locus YJL187C, strain SWE1, active compounds read low 0.0568 | [9] 0.0583 | [10] 0.0782 | [11] 0.0764 | [12] 0.0563 | [13] 0.0896 | [14] 0.0758 | [15] 0.0624 | [16] 0.0569 | [17] 0.0585 | S. cerevisiae deletion strains, locus YMR307W, strain GAS1, active compounds read low 0.112 | [18] 0.0622 | [19] 0.0667 | [20] 0.0647 | [21] 0.0581 | [22] 0.0942 | [23] 0.0912 | [24] 0.194 | S. cerevisiae strains, strain wild type, active compounds read low 0.0499
